The source of these data is PubChem BioAssay (NCATS).

In test [1] the target is Estrogen receptor (Homo sapiens) (UniProt P03372). The test can be described thus: qHTS assay for small molecule antagonists of estrogen receptor alpha signaling (AID 588513; active = well fitted curve in the direction sought with a large enough effect in the signal ratio, with a control signal flat, not every such curve was filed as active; the % refers to the signal ratio; note: % is set by controls: 0 for no effect and ±100 for the full control effect). A digest of the protocol: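 Fluorescence from CCF4 substrate after 2 h at room temperature gave reporter activity; cells had been exposed to compound and 0.5nM 17-beta-estradiol for 18 h at 37 C. Hill-equation fitting yielded IC50 and maximal response.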
Sequence of Estrogen receptor (Homo sapiens) (P03372 whole entry, looked up): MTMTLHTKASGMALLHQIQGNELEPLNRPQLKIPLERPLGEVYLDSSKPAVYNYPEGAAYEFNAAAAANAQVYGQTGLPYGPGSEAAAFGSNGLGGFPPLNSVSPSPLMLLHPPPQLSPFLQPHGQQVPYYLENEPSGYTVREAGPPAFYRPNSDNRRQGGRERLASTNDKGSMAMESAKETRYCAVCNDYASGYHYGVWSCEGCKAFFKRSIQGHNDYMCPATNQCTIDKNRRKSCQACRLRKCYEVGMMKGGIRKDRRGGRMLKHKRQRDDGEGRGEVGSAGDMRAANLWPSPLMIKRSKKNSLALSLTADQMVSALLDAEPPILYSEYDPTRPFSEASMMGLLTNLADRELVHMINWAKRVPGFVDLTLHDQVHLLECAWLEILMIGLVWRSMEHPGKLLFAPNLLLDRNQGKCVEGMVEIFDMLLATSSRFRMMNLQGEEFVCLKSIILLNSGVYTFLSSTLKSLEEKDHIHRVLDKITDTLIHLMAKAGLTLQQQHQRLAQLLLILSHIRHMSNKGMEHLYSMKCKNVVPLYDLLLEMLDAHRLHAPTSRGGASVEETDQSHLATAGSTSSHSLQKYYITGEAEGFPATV

Test [2] has the same target. The test is described as follows: qHTS assay for small molecule agonists of estrogen receptor alpha signaling (AID 588514).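 Note: 0% = vehicle only and 100% = reference agonist; nearly all actives have a fitted effect of over 70% in size.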 The essentials: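 Efficacy is expressed against 20 nM 17-beta-estradiol (100%) and DMSO basal (0%); EC50 from Hill equation. Assay: beta-lactamase reporter in ER-alpha-UAS-bla HEK 293 cells, 18 h compound incubation, CCF4 detection.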
Test [3] is described as follows: qHTS assay for small molecule antagonists of peroxisome proliferator-activated receptor delta signaling (AID 588535).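 Note: cells co-treated with a PPAR-delta agonist as stimulator during compound exposure.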 Particulars: HEK293T PPARd-UAS-bla, beta-lactamase FRET ratio, 18 h; 460 nm channel. A digest of the protocol:
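Fluorescence from CCF4-loaded GeneBLAzer PPAR-delta-UAS-bla HEK293T cells (2 hrs RT loading) quantified reporter inhibition after an 18 hr, 37 C compound exposure across a titration.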

The target of test [4] is Peroxisome proliferator-activated receptor gamma (Homo sapiens) (UniProt P37231). The test is described as follows: qHTS assay for small molecule antagonists of peroxisome proliferator-activated receptor gamma signaling (AID 588537; active = well fitted inhibition curve with a large enough effect in the signal ratio, with a control signal flat, not every such curve was filed as active; the % refers to the signal ratio;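 note: reporter cells co-stimulated with 50 nM rosiglitazone agonist during compound treatment; % of control where 0% means no effect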). The essentials:
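Fluorescence at 460 and 530 nm (405 nm excitation) reported beta-lactamase cleavage of CCF4 after 2 h room-temperature loading. HEK293 reporter cells in 1% charcoal/dextran-treated FBS had received compound and rosiglitazone for 16 h.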

Test [5] concerns the target Vitamin D3 receptor (Homo sapiens) (UniProt P11473). The test can be described thus: qHTS assay for small molecule agonists of vitamin D receptor signaling (AID 588543).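 Note: 0% = DMSO basal and 100% = reference agonist control.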 The essentials:
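Reporter cells (HEK293T, VDR-UAS-bla) were seeded in medium with 2% charcoal-stripped serum and incubated 5 h, then compounds in concentration series were added for 16 h at 37 °C. Stimulation was scaled between DMSO basal and 50 nM 1α,25-dihydroxyvitamin D3.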
On the technique in general: Quantitative high-throughput screening tests each substance at several concentrations.

Test [6] is described as follows: qHTS assay for small molecule agonists of retinoid X receptor alpha signaling (AID 588544).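 For activation: 0% = DMSO basal wells and 100% = reference agonist.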 Particulars: HEK293T RXRa-UAS-bla, beta-lactamase reporter, 18 h; 530 nm emission.
Test [7] addresses Retinoic acid receptor RXR-alpha (Homo sapiens) (UniProt P19793). The test is described as above.
Test [8] has as its target Thyroid hormone receptor beta (Homo sapiens) (UniProt P10828). The test is described as follows: qHTS assay for small molecule agonists of thyroid hormone receptor beta signaling (AID 588545). A digest of the protocol: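 Cells (2500/well) were seeded, incubated 4 hrs at 37 C, dosed with a compound series, incubated 18 hrs, loaded with CCF4 dye for 2 hrs at RT, then read for fluorescence. Data were scaled between DMSO (0%) and 10 nM T3 (100%).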

Test [9] is described as follows: qHTS assay for small molecule antagonists of retinoid X receptor alpha signaling (AID 588546; active = well fitted inhibition curve with a large enough effect in the signal ratio, with a control signal flat, not every such curve was filed as active; the % refers to the signal ratio;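 note: cells stimulated with 9-cis-retinoic acid as agonist; % is set by controls: 0 for no effect and ±100 for the full control effect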). The note with it: HEK293T RXRa-UAS-bla, beta-lactamase ratio, antagonist mode; measured here: W530 green channel, cytotoxicity proxy. A digest of the protocol:
(§1)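 Beta-lactamase reporter inhibition, read as CCF4 fluorescence ratio (ex 405, em 460/530 nm) after 2 h at RT. HEK293T UAS-bla cells, 2500/well, were stimulated with 9-cis-RA at 500 or 100 nM final alongside test compound for 18 h at 37 C.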

For test [10], the target named is Retinoic acid receptor RXR-alpha (Homo sapiens) (UniProt P19793). The description is as above. Particulars: HEK293T RXRa-UAS-bla, beta-lactamase ratio, antagonist mode. A digest of the protocol: as §1
Sequence of Retinoic acid receptor RXR-alpha (Homo sapiens) (P19793 whole entry, looked up): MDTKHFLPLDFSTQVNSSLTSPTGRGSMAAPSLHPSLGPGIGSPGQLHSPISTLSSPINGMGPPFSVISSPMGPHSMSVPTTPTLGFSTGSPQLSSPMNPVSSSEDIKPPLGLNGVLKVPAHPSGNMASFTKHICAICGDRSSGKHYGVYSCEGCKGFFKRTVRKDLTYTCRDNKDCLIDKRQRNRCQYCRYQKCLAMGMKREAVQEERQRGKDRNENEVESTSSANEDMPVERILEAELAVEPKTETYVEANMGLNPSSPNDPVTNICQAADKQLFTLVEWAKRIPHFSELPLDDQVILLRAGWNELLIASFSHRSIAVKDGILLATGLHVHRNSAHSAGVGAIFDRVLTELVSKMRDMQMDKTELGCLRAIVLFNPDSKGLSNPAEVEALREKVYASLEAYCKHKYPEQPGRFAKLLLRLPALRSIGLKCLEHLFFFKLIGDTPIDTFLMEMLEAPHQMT
The nature of test [11]: qHTS assay for small molecule activators of the nuclear factor-kappa B (NF-kB) signaling pathway (AID 651749; active = well fitted activation curve with a large enough effect in the signal ratio; the % refers to the signal ratio; note: series mostly up to about 77 µM; % of control where 0% means no effect). The note with it: NF-kB-bla ME-180 cells, beta-lactamase FRET ratio, 16 h; activation: stronger effect = higher value. The essentials: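 In this qHTS format, compounds acting as activators increase NF-kB-driven beta-lactamase in ME-180 cells, measured as disrupted FRET after 16 hr exposure at 37C and 5% CO2.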

Test [12] can be described thus: qHTS assay for environmental chemicals that activate the Aryl hydrocarbon Receptor (AhR) signaling pathway (AID 651777; active = well fitted curve in the direction sought with a large enough effect; an effect the other way counts as inactive or inconclusive; note: % of control where 0% means no effect; nearly all actives have a fitted effect of over 15% in size). The note with it: 1A2-DRE human hepatoma cells, luciferase, 24 h; activation: stronger effect = higher value. A digest of the protocol: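 Human hepatoma 1A2-DRE cells, stably carrying a dioxin response element and CYP1A2 promoter driving luciferase, were exposed to compounds for 24 hr at 37 C and 5% CO2. Luciferase signal was then read after 30 min One-Glo at room temperature.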

Test [13] concerns the target Peroxisome proliferator-activated receptor alpha (Homo sapiens) (UniProt Q07869). The test can be described thus: qHTS assay for small molecule agonists of the peroxisome proliferator-activated receptor alpha (PPARalpha) signaling pathway (AID 651778; active = well fitted curve in the direction sought with a large enough effect; an effect the other way counts as inactive or inconclusive; note: % of control where 0% means no effect). The note with it: PathHunter PPARalpha complementation, chemiluminescence, 6 h; max response: stronger effect = higher value. The essentials: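 Enzyme-fragment complementation assay in which ligand-bound PPARalpha translocates and forms an active enzyme that generates chemiluminescence. Cells were plated overnight, exposed to compound for 6 hr at 37 C, and then given detection reagent for 60 min at room temperature.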

The nature of test [14]: qHTS assay for small molecule agonists of the antioxidant response element (ARE) signaling pathway measured by Nrf2-dependant transcriptional activity - cell viability counter screen (AID 720653; active = well fitted curve in the direction sought with a large enough effect in the repeat runs; an effect the other way counts as inactive or inconclusive; note: % is set by controls: 0 for no effect and ±100 for the full control effect). Particulars: ARE-bla HepG2 viability, CellTiter-Glo ATP luminescence, 16 h; max response: stronger effect = lower value. A digest of the protocol: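 ARE-bla HepG2 cells treated with compounds for 16 h at 37C; this counter screen measures viability as intracellular ATP by CellTiter-Glo luminescence after 30 min at room temperature.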

A short description of test [15]: qHTS assay for cell viability of the p53RE-bla HCT-116 cell line (AID 743292; active = well fitted curve in the direction sought with a large enough effect; an effect the other way counts as inactive or inconclusive; note: % is set by controls: 0 for no effect and ±100 for the full control effect; nearly all actives have a fitted effect of over 55% in size). The essentials: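 CellSensor p53RE-bla HCT-116 cells, 4,000/well, preincubated 5 h at 37 C, then exposed to compounds in DMSO for 16 h at 37 C. Viability read as CellTiter-Glo luminescence (intracellular ATP) after 30 min at room temperature.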
Test [16] concerns the target Nuclear receptor subfamily 1 group I member 2 (Rattus norvegicus) (UniProt Q9R1A7). The test is described as follows: qHTS assay for small molecule activators of the rat pregnane X receptor (rPXR) signaling pathway (AID 651751; call rule not given here; note: 0% is about no effect). The note with it: rPXR reporter cells, luciferase (One-Glo), 24 h.
A short description of test [17]: qHTS assay for small molecule activators of the human pregnane X receptor (PXR) signaling pathway (AID 720659; call rule not given here; note: 0% is about no effect).
The target of test [18] is Peroxisome proliferator-activated receptor gamma (Homo sapiens) (UniProt P37231). The test is described as follows: qHTS assay for small molecule agonists of peroxisome proliferator-activated receptor gamma signaling (AID 588536; active = well fitted curve in the direction sought with a large enough effect in the signal ratio, with a control signal flat, not every such curve was filed as active; the % refers to the signal ratio;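 note: 0% = DMSO basal wells and 100% = rosiglitazone at 2 µM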). The essentials: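 Compound treatment: 16 h, 37 C, HEK293 GeneBLAzer cells. Detection: CCF4, 2 h RT. Values: Hill-fit EC50, efficacy as % of 2 uM rosiglitazone.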
Sequence of Peroxisome proliferator-activated receptor gamma (Homo sapiens) (P37231 whole entry, looked up): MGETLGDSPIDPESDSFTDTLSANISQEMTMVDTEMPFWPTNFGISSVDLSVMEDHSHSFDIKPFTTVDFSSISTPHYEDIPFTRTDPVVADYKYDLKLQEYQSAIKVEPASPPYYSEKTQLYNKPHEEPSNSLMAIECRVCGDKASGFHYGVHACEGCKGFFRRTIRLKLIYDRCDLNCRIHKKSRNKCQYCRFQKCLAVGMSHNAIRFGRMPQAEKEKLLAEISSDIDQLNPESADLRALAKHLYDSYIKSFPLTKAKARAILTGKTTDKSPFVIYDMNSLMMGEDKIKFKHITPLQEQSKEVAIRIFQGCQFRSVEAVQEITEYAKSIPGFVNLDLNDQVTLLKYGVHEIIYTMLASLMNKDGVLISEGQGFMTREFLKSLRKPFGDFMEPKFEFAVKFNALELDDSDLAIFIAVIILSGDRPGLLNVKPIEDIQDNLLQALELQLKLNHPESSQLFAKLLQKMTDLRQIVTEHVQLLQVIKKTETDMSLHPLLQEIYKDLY

In test [19] the target is Vitamin D3 receptor (Homo sapiens) (UniProt P11473). The test can be described thus: qHTS assay for small molecule antagonists of vitamin D receptor signaling (AID 588541).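 Note: receptor activated by calcitriol during compound treatment; series mostly up to about 77 µM; % is set by controls: 0 for no effect and ±100 for the full control effect.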 A digest of the protocol:
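VDR-UAS-bla HEK293T cells in 2% charcoal-stripped FBS were stimulated with 1-alpha,25-dihydroxyvitamin D3 (3 nM final) plus compound for 16 h at 37 C. The beta-lactamase CCF4 readout was normalized to 50 nM agonist and DMSO, and Hill fits gave IC50.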

The nature of test [20]: qHTS assay for cell viability of HEK293 cells (AID 743288; active = well fitted curve in the direction sought with a large enough effect; an effect the other way counts as inactive or inconclusive; note: % is set by controls: 0 for no effect and ±100 for the full control effect; nearly all actives have a fitted effect of over 50% in size). The note with it: ATP luminescence (CellTiter-Glo), 18 h; max response: stronger effect = lower value. The essentials: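 Viable-cell counts were inferred from luciferase-based ATP content in HEK293 cells seeded at 2,000/well, pre-incubated ≥5 h, then dosed with DMSO-solubilised compounds for 18 h at 37 C.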

Inconclusive results are not listed. Calls of active or inactive are those of the source. Unless noted, calls come from the whole dose curve.

Sequence of Thyroid hormone receptor beta (Homo sapiens) (P10828 whole entry, looked up): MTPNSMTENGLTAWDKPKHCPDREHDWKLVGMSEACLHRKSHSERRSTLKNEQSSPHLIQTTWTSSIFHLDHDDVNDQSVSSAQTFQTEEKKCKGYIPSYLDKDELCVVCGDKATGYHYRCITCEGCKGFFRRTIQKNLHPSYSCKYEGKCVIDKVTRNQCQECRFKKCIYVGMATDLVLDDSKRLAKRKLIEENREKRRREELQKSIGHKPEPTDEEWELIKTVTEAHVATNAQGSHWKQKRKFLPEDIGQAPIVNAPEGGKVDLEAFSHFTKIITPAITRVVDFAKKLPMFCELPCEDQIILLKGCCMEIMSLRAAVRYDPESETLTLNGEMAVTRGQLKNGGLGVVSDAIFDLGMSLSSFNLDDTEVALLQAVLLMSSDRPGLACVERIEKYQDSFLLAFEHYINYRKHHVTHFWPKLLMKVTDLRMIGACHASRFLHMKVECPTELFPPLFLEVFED
Sequence of Nuclear receptor subfamily 1 group I member 2 (Rattus norvegicus) (Q9R1A7 whole entry, looked up): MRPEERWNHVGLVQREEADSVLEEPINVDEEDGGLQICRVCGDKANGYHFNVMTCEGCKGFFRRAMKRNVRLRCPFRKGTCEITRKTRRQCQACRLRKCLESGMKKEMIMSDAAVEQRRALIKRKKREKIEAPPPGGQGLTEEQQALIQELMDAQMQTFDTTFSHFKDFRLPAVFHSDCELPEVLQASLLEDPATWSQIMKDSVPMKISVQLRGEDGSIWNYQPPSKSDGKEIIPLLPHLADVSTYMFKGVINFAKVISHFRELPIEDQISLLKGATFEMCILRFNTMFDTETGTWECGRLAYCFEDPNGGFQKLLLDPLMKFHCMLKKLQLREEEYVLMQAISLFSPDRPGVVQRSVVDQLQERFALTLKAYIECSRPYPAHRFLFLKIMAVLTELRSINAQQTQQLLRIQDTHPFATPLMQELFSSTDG
Sequence of Vitamin D3 receptor (Homo sapiens) (P11473 whole entry, looked up): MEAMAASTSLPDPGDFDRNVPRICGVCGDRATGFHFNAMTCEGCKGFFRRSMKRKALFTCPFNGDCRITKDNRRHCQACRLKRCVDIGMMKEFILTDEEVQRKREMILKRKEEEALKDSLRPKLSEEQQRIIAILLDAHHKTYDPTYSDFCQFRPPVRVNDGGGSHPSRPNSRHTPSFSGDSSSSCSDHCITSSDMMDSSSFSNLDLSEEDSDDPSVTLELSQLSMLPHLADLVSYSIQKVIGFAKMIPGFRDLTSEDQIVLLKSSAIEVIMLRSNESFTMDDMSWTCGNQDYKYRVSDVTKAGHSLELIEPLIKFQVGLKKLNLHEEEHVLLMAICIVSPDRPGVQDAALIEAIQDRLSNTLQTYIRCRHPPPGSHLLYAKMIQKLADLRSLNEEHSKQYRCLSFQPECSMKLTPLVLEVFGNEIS
Sequence of Peroxisome proliferator-activated receptor alpha (Homo sapiens) (Q07869 whole entry, looked up, the tested form may be a part): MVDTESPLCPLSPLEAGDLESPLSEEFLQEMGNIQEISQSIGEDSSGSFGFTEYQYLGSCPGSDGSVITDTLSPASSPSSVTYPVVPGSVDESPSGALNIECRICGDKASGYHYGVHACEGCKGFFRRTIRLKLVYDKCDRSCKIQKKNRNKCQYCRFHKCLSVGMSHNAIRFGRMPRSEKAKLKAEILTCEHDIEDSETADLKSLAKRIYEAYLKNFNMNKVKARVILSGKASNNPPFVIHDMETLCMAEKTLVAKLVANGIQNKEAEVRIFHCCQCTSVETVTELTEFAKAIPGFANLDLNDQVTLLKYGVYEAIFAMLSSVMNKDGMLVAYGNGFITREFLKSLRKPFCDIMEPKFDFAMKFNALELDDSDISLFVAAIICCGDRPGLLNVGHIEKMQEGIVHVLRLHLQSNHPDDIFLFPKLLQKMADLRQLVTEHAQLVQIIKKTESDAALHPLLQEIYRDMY

Consider `CNc1nc(=O)n(C2CCCCC2)c(=O)n1C`, for which the Potency entry in test [1], in test [2], in test [4], in [7], in [8] and in test [15] was “inactive” in each case. Further, the max response in test [3] was 8.32%; in [6], -10.1%; in test [9], -10.4%; in test [10], 4.07% (inactive); in test [13], -0.955% (inactive); in test [14], 3.71% (inactive). Also, in test [16], the max response was -0.0446% (inactive). For the same compound, the compound was called inactive in test [5] and in test [17]. Besides, the activation in test [11] is -1.72% (inactive); in [12] it was 2.39% (inactive).

As to `CC(=O)N(CCN(C(C)=O)C(C)=O)C(C)=O`, the Potency result in [1], in test [2], in test [19], in [7], in [8] and in [15] was “inactive” throughout. Moreover, the max response in [3] is 30.1%; in [6] it was -4.71%; in test [9], -2.01%; in [10] it was -5.17% (inactive); in test [13], 0.299% (inactive); in [14], -1.28% (inactive). The max response in test [16] is -0.996% (inactive). Moreover, the outcome in [18], in [5] and in test [17] was inactive. Also, the activation in test [11] was -1.08% (inactive); in test [12], -3.27% (inactive).

Take `CC(C)C(=O)OCC(C)(C)C(O)C(C)C` (stereo unspecified): the Potency result in test [1], in [2], in [4], in test [19], in test [7] and in test [8] was “inactive” each time. Further, the Potency result in test [15] was “inactive”. Moreover, the max response is 1.76% in test [3]; 6.96% in test [6]; -13.9% in test [9]; -10.9% (inactive) in test [10]; -0.497% (inactive) in [13]; -3.28% (inactive) in test [14]. The max response in test [20] is -9.28% (inactive); in test [16], -1.98% (inactive). In addition, the compound was classed as inactive in test [18], in test [5] and in test [17]. The activation in [11] is -1.26% (inactive); in test [12], -2.96% (inactive).

Consider `O=c1[nH]c(=O)c2[nH]cnc2[nH]1`, for which the Potency result in [1], in test [2], in [4], in test [19], in [7] and in test [15] was “inactive” in each case. Besides, the max response in test [3] was -11.9%; in test [6], -13.2%; in test [9], -4.54%; in test [10], -1.52% (inactive); in test [13], -2.27% (inactive); in test [14] it was 0.287% (inactive). Moreover, the max response was -12.8% (inactive) in [20] and 0.842% (inactive) in test [16]. The compound was classed as inactive in [18], in test [5] and in test [17]. The figures for the activation in [11] and in test [12] were -1.45% (inactive) and 0.87% (inactive), respectively.

On to `CC(C)(C)C(O)/C(=C\c1ccc(Cl)cc1)n1cncn1` (stereo unspecified), for which the Potency entry in test [1], in [2], in [4], in test [19], in test [8] and in test [15] was “inactive” each time. Also, the max response was -55.9% in test [3]; 16.3% in test [6]; -0.493% in test [9]; -24.9% (inactive) in test [10]; 6.34% (inactive) in test [13]; -4.78% (inactive) in test [14]. Besides, the max response in test [20] is -13.5% (inactive). Further, the result in test [18] and in [5] was inactive. The activation in test [11] was -1.6% (inactive); in test [12], 3.57% (inactive).

Turning to `C=C(C)C(=O)OCCOC(=O)C(=C)C`, the Potency entry in test [1], in test [2], in [4], in [19], in test [7] and in test [8] was “inactive” in each case. The Potency entry in test [15] is “inactive”. For the same compound, the max response in test [3] was -2.87%; in [6] it was 0.328%; in test [9], -22.3%; in [10], -2.81% (inactive); in test [13] it was -3.02% (inactive); in [14] it was -15.5% (inactive). Besides, the max response is -1.71% (inactive) in [20] and -5.37% (inactive) in test [16]. Moreover, the outcome in [18], in test [5] and in [17] was inactive. For the same compound, the activation in test [11] is -0.69% (inactive); in test [12] it was -1.11% (inactive).
